# T cruzi growth-1 = inhibitors of T. cruzi proliferation | T. cruzi beta-gal in NIH3T3, GalScreen luminescence, 90 h | inhibition, % at 8.34 µM | 77,000 tested, 5.9% active;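 active = mean inhibition above about 93%, with at least 55% of replicates each passing it, limit read from the data, passing the limit was not always enough; inconclusive = only one of those two conditions holds; inactive = neither condition holds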
# C diff HTS = C. difficile growth inhibition | 86,000 tested, 0.25% active | Clostridium difficile clinical isolate growth, OD600, 24 h; stronger effect = lower value | growth activity, negative = inhibition, % at 16 µg/mL (by protocol);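 active = mean growth activity at or below -80% and every replicate also at or below -80%; inconclusive = mean at or below -80% but some replicate above -80%; inactive = mean growth activity above -80%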;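 also: 0% = DMSO wells and -100% = levofloxacin 16 µg/mL wells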
# T cruzi growth-2 = Trypanosoma cruzi proliferation inhibition; T. cruzi beta-gal in NIH3T3, GalScreen luminescence, 90 h; shares compounds with T cruzi growth-1; inhibition, % at 8.35 µM; 5,600 tested, 72% active;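 active = mean replicate inhibition above about 95% and at least 55% of replicates individually reaching it, limit read from the data; inconclusive = only one of the two criteria is met; inactive = neither criterion is met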
# T cruzi growth-3 = inhibitors of T. cruzi proliferation; shares compounds with T cruzi growth-1; T. cruzi beta-gal in NIH3T3, GalScreen luminescence, 90 h; inhibition, % at 2.09 µM; 5,600 tested, 21% active; AID 651740;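 active = mean inhibition above about 95%, with at least 55% of replicates also reaching it, limit read from the data; inconclusive = meets just one of the two conditions; inactive = meets neither condition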;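 also: plate controls were neutral control median for no effect and positive control median for full effect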
# NIH3T3 tox = cytotoxicity in mouse NIH/3T3 fibroblasts. AID 651742. NIH/3T3 viability, CellTiter-Glo ATP luminescence, 90 h. 5,600 tested, 14% active. shares compounds with T cruzi growth-1. cytotoxicity (signal decrease), % at 8.35 µM;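 active = mean signal decrease across replicates above about 35% based on untreated-well scatter, with enough replicates individually passing, limit read from the data; inconclusive = no rule stated though some were filed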;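 also: 0% = median of neutral control wells and 100% = median of positive control wells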
# NIH3T3 tox 2 = cytotoxicity in mouse NIH/3T3 fibroblasts; shares compounds with T cruzi growth-1; NIH/3T3 viability, CellTiter-Glo ATP luminescence, 90 h; inhibition, % at 24.9 µM; 5,600 tested, 56% active;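 active = mean loss of cell viability signal at or above a set limit, and enough replicates individually reaching it; inconclusive = meets only the mean limit or only the replicate share; inactive = meets neither condition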;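 also: 0% = median of neutral control wells and 100% = median of positive control wells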
# The depositor's hits bear a star; ? = inconclusive; . = not tested or not shown. Shown is part of a subset that was picked to be rich in hits.
SMILES,T cruzi growth-1,C diff HTS,T cruzi growth-2,T cruzi growth-3,NIH3T3 tox,NIH3T3 tox 2
Cc1ccccc1-c1ccc([C@H]2[C@H]3CN(C(=O)c4cccnc4)CCCCN3[C@H]2CO)cc1,36,-3,.,.,.,.
COc1ccc(S(=O)(=O)N(C)C[C@H]2OCCCC[C@H](C)Oc3ccc(NS(=O)(=O)c4cn(C)cn4)cc3C(=O)N([C@@H](C)CO)C[C@H]2C)cc1,45,-2,.,.,.,.
COc1ccc(S(=O)(=O)N(C)C[C@H]2Oc3cc(Br)ccc3S(=O)(=O)N([C@H](C)CO)C[C@H]2C)cc1,?,5,102*,38,5,54*
COc1ccc(-c2ccc3n(c2=O)C[C@@H]2[C@@H](CO)[C@H](C(=O)N(C)C)N(CC4CCCC4)[C@H]32)cc1,-4,-4,.,.,.,.
C[C@@H]1CN([C@H](C)CO)C(=O)c2cccc(NC(=O)Nc3ccc(F)cc3)c2O[C@H]1CN(C)Cc1ccccc1,46,-13,.,.,.,.
C[C@@H]1CN([C@@H](C)CO)C(=O)CCCn2cc(nn2)CO[C@@H]1CN(C)C(=O)CCC(F)(F)F,-17,-3,.,.,.,.
O=S(=O)(c1ccc(F)cc1)N1CCCCN2[C@@H](CO)[C@@H](c3ccc(C#CC4CCCC4)cc3)[C@@H]2C1,60,-8,.,.,.,.
C[C@H](CO)N1C[C@H](C)[C@H](CN(C)Cc2ccccc2)Oc2ncc(C#Cc3cccnc3)cc2C1=O,101*,.,70,15,15,33
COc1ccc(CN(C)C[C@@H]2OCCCC[C@@H](C)Oc3ccc(NC(=O)Nc4ccc(F)cc4)cc3C(=O)N([C@H](C)CO)C[C@@H]2C)cc1,47,4,.,.,.,.
O=C(Nc1ccccc1)N1CCCCN2[C@H](CO)[C@@H](c3ccc(C#CC4CC4)cc3)[C@@H]2C1,86,18,.,.,.,.
O=C(c1ccc(F)cc1)N1CC[C@@H]2[C@@H](CO)Nc3ccc(C#Cc4ccccc4F)cc3[C@@H]21,52,-22,.,.,.,.
CCC(=O)N(C)C[C@H]1Oc2cc(-c3ccc(OC)cc3)ccc2S(=O)(=O)N([C@H](C)CO)C[C@H]1C,.,-3,.,.,.,.
O=S(=O)(c1ccccc1)N1CCCCN2[C@H](C1)[C@H](c1ccc(C#Cc3ccccc3)cc1)[C@@H]2CO,?,6,101*,78,?,105*
C[C@H](CO)N1C[C@H](C)[C@H](CN(C)C(=O)c2ccccc2)Oc2cc(C3=CCCCC3)ccc2S1(=O)=O,103*,4,101*,69,30,64*
CCS(=O)(=O)Nc1ccc2c(c1)C(=O)N(C)C[C@H](OC)[C@@H](C)CN(CC1CCCC1)[C@H](C)CO2,-35,-4,.,.,.,.
C[C@@H]1CCCCO[C@H](CN(C)C(=O)Nc2ccc3c(c2)OCO3)[C@H](C)CN([C@@H](C)CO)C(=O)c2cc(NS(=O)(=O)c3ccc(Cl)cc3)ccc2O1,?,2,102*,36,-7,-16
C[C@@H]1CCCCO[C@@H](CN(C)Cc2ccc(C(F)(F)F)cc2)[C@@H](C)CN([C@@H](C)CO)C(=O)c2cc(NC(=O)Nc3ccc(F)cc3)ccc2O1,108*,.,98*,107*,-3,9
O=C(C[C@@H]1CC[C@H]2[C@@H](COC[C@@H](O)CN2C(=O)c2cc(Cl)cc(Cl)c2)O1)N1CCc2ccccc2C1,7,18,.,.,.,.
COc1ccccc1CN1[C@@H]2c3ccc(C4=CCCC4)c(=O)n3C[C@H]1[C@H](CO)[C@H]2C(=O)N(C)C,142*,0,74,12,7,38*
CCC(=O)N(C)C[C@H]1Oc2ncc(C#Cc3cccnc3)cc2C(=O)N([C@H](C)CO)C[C@@H]1C,44,1,.,.,.,.
CC(C)NC(=O)N(C)C[C@H]1Oc2ccc(NS(=O)(=O)c3ccc(F)cc3)cc2CC(=O)N([C@H](C)CO)C[C@@H]1C,103*,5,16,49,2,6
C[C@@H]1CN([C@H](C)CO)C(=O)c2cc(NS(=O)(=O)c3cccs3)ccc2O[C@@H]1CN(C)Cc1ccc(-c2ccccc2)cc1,93*,14,-4,-33,7,-11
O=C(C[C@@H]1CC[C@H]2[C@@H](COC[C@H](O)CN2Cc2ccc(Oc3ccccc3)cc2)O1)N1CCN(c2ccccc2)CC1,130*,7,102*,62,38*,101*
C[C@H]1CCCCO[C@@H](CN(C)S(=O)(=O)c2ccccc2)[C@@H](C)CN([C@@H](C)CO)C(=O)c2cc(NS(=O)(=O)c3ccccc3)ccc2O1,52,.,.,.,.,.
CC(C)C#Cc1cnc2c(c1)C(=O)N([C@H](C)CO)C[C@@H](C)[C@@H](CN(C)Cc1ccccc1F)O2,3,1,.,.,.,.
SMILES,T cruzi growth-1,C diff HTS,T cruzi growth-2,T cruzi growth-3,NIH3T3 tox,NIH3T3 tox 2
CNC[C@@H]1Oc2ccc(NC(=O)NC(C)C)cc2C(=O)N([C@@H](C)CO)C[C@H]1C,-11,-4,.,.,.,.
CCC(=O)N[C@H]1CC[C@H](CC(=O)NCC2CCCCC2)O[C@@H]1CO,-17,.,.,.,.,.
COCC#Cc1cnc2c(c1)C(=O)N([C@H](C)CO)C[C@@H](C)[C@H](CN(C)C(=O)Nc1cccc(F)c1)O2,-11,0,.,.,.,.
O=C(C[C@H]1CC[C@@H](NC(=O)Nc2ccccc2F)[C@H](CO)O1)NCc1ccc(F)cc1,.,-2,.,.,.,.
CO[C@H]1CN(C)C(=O)c2cc(NC(=O)Cc3ccccc3)ccc2OC[C@H](C)NC[C@H]1C,8,.,.,.,.,.
COc1cccc(-c2ccc([C@@H]3[C@@H](CO)N4CCCCN(C(=O)NC(C)C)C[C@H]34)cc2)c1,74,-15,.,.,.,.
COc1ccccc1NC(=O)N1CCCCN2[C@H](CO)[C@@H](c3ccc(-c4cccc(C)c4)cc3)[C@@H]2C1,95,40,.,.,.,.
CO[C@H]1CN(C)C(=O)c2cc(NC(=O)c3ccc(F)cc3)ccc2OC[C@H](C)N(C(C)=O)C[C@@H]1C,-13,0,.,.,.,.
O=C(C[C@@H]1CC[C@H]2[C@@H](COC[C@@H](O)CN2Cc2ccccc2F)O1)N[C@H]1CCN(Cc2ccccc2)C1,32,.,.,.,.,.
CCCN1[C@@H]2c3ccc(-c4cccc(F)c4)c(=O)n3C[C@@H]2[C@@H](CO)[C@@H]1C(=O)N(C)C,-6,0,.,.,.,.
C[C@@H]1CN([C@@H](C)CO)C(=O)c2cc(NS(C)(=O)=O)ccc2O[C@@H]1CN(C)C(=O)Nc1ccc(C(F)(F)F)cc1,-24,-4,.,.,.,.
Cc1cccc(-c2ccc([C@@H]3[C@@H](CO)N4CCCCN(S(=O)(=O)c5ccccc5C)C[C@H]34)cc2)c1,81,-3,.,.,.,.
COc1ccc(NC(=O)N2CCCCN3[C@@H](CO)[C@@H](c4ccc(C5=CCCC5)cc4)[C@@H]3C2)cc1,94,14,.,.,.,.
C[C@H]1CN([C@@H](C)CO)C(=O)c2c(c3ccccc3n2C)-c2ccccc2CO[C@H]1CN(C)Cc1cccnc1,?,-3,88,27,37*,63*
CC(C)CC#Cc1ccc2c(c1)O[C@@H](CN(C)S(=O)(=O)c1cccc(F)c1)[C@H](C)CN([C@@H](C)CO)S2(=O)=O,110*,10,?,115*,34,68*
COc1ccccc1C#Cc1ccc([C@@H]2[C@H]3CN(S(C)(=O)=O)CCCCN3[C@H]2CO)cc1,94,-3,.,.,.,.
CN1c2ccc(C#Cc3ccc(F)cc3)cc2[C@H]2[C@H](CCN2S(=O)(=O)c2ccccc2F)[C@@H]1CO,77,-6,.,.,.,.
C[C@@H]1CN([C@H](C)CO)S(=O)(=O)c2ccc(-c3ccccc3F)cc2O[C@@H]1CN(C)Cc1ccncc1,110*,-17,101*,77,35*,77*

# Screening data from PubChem BioAssay.
